# Calls of active or inactive are those of the source. Rule for the calls: active = hit-call score of the fitted dose curve at least 0.9, where 1 is the maximum; inactive = score below 0.9.
# How the values were obtained:
# [1] = ATG_CRE_CIS: Attagene CIS-FACTORIAL HepG2 Assay for human cAMP Responsive Element (CRE) binding protein 3 (AID 2282926); conditions: HepG2 CRE cis-reporter, Attagene multiplexed mRNA; actives raise or lower the signal
# Procedure, shortened: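 Assay format: transient reporter transfection of HepG2, 24 h treatment, total RNA isolation with DNase I step. Reporter abundance read by fluorescence after PCR and capillary separation; DMSO-normalised gain or loss fitting.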
# [2] = target: CCAAT/enhancer-binding protein beta (Homo sapiens) (UniProt P17676); assay: ATG_C_EBP_CIS: Attagene CIS-FACTORIAL HepG2 Assay for human CCAAT/Enhancer Binding Protein (C/EBP) beta (AID 2282927); conditions: HepG2 Attagene cis-factorial transcription factor reporter; actives raise or lower the signal
# Procedure, shortened: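 HepG2, transient MRTU transfection, 24 h treatment. RT-PCR plus CE fluorescence; DMSO negative control, bidirectional fit.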
# [3] = ATG_DR4_LXR_CIS: Attagene CIS-FACTORIAL HepG2 Assay for human Liver X Receptor (LXR), DR4 submotif (AID 2282929); conditions: HepG2 Attagene DR4 cis-reporter, mRNA transcription; actives raise or lower the signal
# Procedure, shortened: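 Readout: reporter transcript fluorescence after RT-PCR and capillary electrophoresis, fitted bidirectionally against DMSO controls. Human HepG2 liver cells carried transiently transfected multiplexed reporter constructs; endogenous transcription factor activity measured 24 h post-dosing.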
# [4] = target: Aryl hydrocarbon receptor (Homo sapiens) (UniProt P35869); assay: ATG_Ahr_CIS: Attagene CIS-FACTORIAL HepG2 Assay for human Aryl Hydrocarbon Receptor (Ahr) (AID 2282930); conditions: HepG2 AhR cis-factorial reporter transcription; actives raise or lower the signal
# Procedure, shortened: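 Endogenous factor activity is tracked through cis-promoter reporter units transfected into HepG2 cells. Transcript levels at 24 h are read by fluorescent RT-PCR and capillary electrophoresis, with activity in either direction scored relative to DMSO.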
# [5] = ATG_AP_1_CIS: Attagene CIS-FACTORIAL HepG2 Assay for human Activator Protein 1 (AP-1) (AID 2282931); conditions: HepG2 Attagene cis-factorial AP-1 reporter mRNA; actives raise or lower the signal
# Procedure, shortened: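 Reporter transcripts were measured 24 h after dosing by RT-PCR and capillary electrophoresis of fluorescent fragments. Cells: HepG2 carrying transfected cis-regulated reporter constructs reading endogenous factor activity. Gain or loss fitted against DMSO.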
# [6] = ATG_AP_2_CIS: Attagene CIS-FACTORIAL HepG2 Assay for human Activator Protein 2 (AP-2) (AID 2282932); conditions: HepG2 AP-2 cis-reporter, Attagene transcription factor profiling; actives raise or lower the signal
# Procedure, shortened: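 Liver-derived HepG2 line, cis-reporter system measuring endogenous factors; 24 h dosing; reporter mRNA detected by fluorescent RT-PCR and capillary electrophoresis.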
# [7] = target: Retinoic acid receptor alpha (Homo sapiens) (UniProt P10276); assay: ATG_DR5_RAR_CIS: Attagene CIS-FACTORIAL HepG2 Assay for human Retinoic Acid Receptor Alpha (RARE), DR5 submotif (AID 2282934); conditions: HepG2 Attagene cis-factorial RARE DR5 reporter, mRNA; actives raise or lower the signal
# Procedure, shortened: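 After 24 h of chemical exposure, transiently transfected HepG2 cells were lysed for total RNA; the DR5-regulated reporter transcript was quantified via RT-PCR and capillary electrophoresis, with activity fitted bidirectionally against DMSO.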
# [8] = target: Transcription factor E2F1 (Homo sapiens) (UniProt Q01094); assay: ATG_E2F_CIS: Attagene CIS-FACTORIAL HepG2 Assay for human E2F Transcription Factor 1 (AID 2282935); conditions: HepG2 Attagene cis-reporter, E2F reporter RNA transcripts; actives raise or lower the signal
# Procedure, shortened: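 Liver-derived HepG2 cells expressing transfected promoter-driven reporter units received test chemical for 24 hours. Signal gains or losses were fitted bidirectionally against DMSO.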
# [9] = ATG_M_61_CIS: Attagene CIS-FACTORIAL HepG2 Assay for M61 Transcription Factor (Internal Marker) (AID 2282937); conditions: HepG2 Attagene CIS-FACTORIAL M61 internal marker reporter; actives raise or lower the signal
# Procedure, shortened: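 Readout: fluorescent reporter mRNA fragments resolved by capillary electrophoresis after RT-PCR. Transiently transfected human HepG2 cells carried MRTU constructs reporting endogenous TF activity; 24 h chemical exposure; gain or loss of signal fitted relative to DMSO.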
# [10] = ATG_EGR_CIS: Attagene CIS-FACTORIAL HepG2 Assay for human Early Growth Response 1 (EGR1) (AID 2282938); conditions: HepG2 Attagene CIS-FACTORIAL EGR reporter mRNA; actives raise or lower the signal
# Procedure, shortened: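 Read-out: fluorescent reporter-mRNA fragments resolved by capillary electrophoresis after RT-PCR, 24 h post-dose in transiently transfected HepG2. Endogenous transcription-factor activity reported via cis-element-regulated reporter units; gain or loss fitted relative to DMSO.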
# [11] = ATG_M_19_CIS: Attagene CIS-FACTORIAL HepG2 Assay for M19 Transcription Factor (Internal Marker) (AID 2282939); conditions: HepG2 Attagene CIS-FACTORIAL M19 internal marker reporter; actives raise or lower the signal
# Procedure, shortened: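 Signals come from fluorescence of labelled reporter-specific PCR fragments resolved by capillary electrophoresis, following 24 h treatment of HepG2 cells transfected with cis-promoter reporter units; activity was fitted in both directions relative to DMSO.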
# [12] = ATG_Ets_CIS: Attagene CIS-FACTORIAL HepG2 Assay for human Erythroblast Transformation Specific (ETS) (AID 2282941); conditions: HepG2 ETS cis-reporter transcription, actives raise or lower the signal
# Procedure, shortened: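 Multiplexed reporter transcript profiling: HepG2, 24 h treatment, total RNA to cDNA, PCR, 6-FAM labelling, HpaI cut, capillary electrophoresis. Gain- or loss-of-signal fitted against DMSO.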
# [13] = target: Hepatocyte nuclear factor 3-beta (Homo sapiens) (UniProt Q9Y261); assay: ATG_FoxA2_CIS: Attagene CIS-FACTORIAL HepG2 Assay for human Forkhead box A2 (FOXA2) (AID 2282942); conditions: HepG2 cis-reporter transcription factor activity, 24 h; actives raise or lower the signal
# Procedure, shortened: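 Readout: fluorescent reporter transcripts resolved by capillary electrophoresis after RT-PCR. Transiently transfected HepG2, 24 h compound exposure, endogenous TF activity at cis promoter elements. Gain or loss of signal fitted relative to DMSO.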
# [14] = ATG_FoxO_CIS: Attagene CIS-FACTORIAL HepG2 Assay for human Forkhead box O (FoxO) (AID 2282943); conditions: HepG2 Attagene cis-reporter, FoxO element, mRNA; actives raise or lower the signal
# Procedure, shortened: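 Transfected HepG2 reporter cells exposed to test chemical for 24 h; reporter RNA measured by reverse transcription, PCR and fluorescent capillary electrophoresis; curves fitted for increases and decreases against DMSO.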
# [15] = ATG_GATA_CIS: Attagene CIS-FACTORIAL HepG2 Assay for human GATA Binding Protein (AID 2282944); conditions: HepG2 GATA cis-element reporter, Attagene multiplex mRNA; actives raise or lower the signal
# Procedure, shortened: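 After transfecting HepG2 cells with multiple cis-regulated reporter units, chemicals are dosed for 24 h; isolated RNA undergoes RT-PCR and fluorescent labeling before capillary electrophoresis, with activity expressed against DMSO.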
# [16] = ATG_GLI_CIS: Attagene CIS-FACTORIAL HepG2 Assay for human Zinc Finger Protein GLI1 (AID 2282945); conditions: HepG2, Attagene cis-factorial reporter mRNA, GLI element; actives raise or lower the signal
# Procedure, shortened: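 Transiently transfected HepG2 cells report endogenous transcription factor activity via cis-element-driven reporter units. After 24 h compound exposure, reporter mRNA was measured by RT-PCR with capillary electrophoresis; bidirectional fitting against DMSO baseline.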
# [17] = ATG_BRE_CIS: Attagene CIS-FACTORIAL HepG2 Assay for human Bone Morphogenetic Protein (BMP) Response Element (BRE) (AID 2282933); conditions: HepG2 BMP response element reporter, Attagene transcription factor profiling; actives raise or lower the signal
# Procedure, shortened: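 Multiplexed cis-reporter assay, HepG2, 24 h exposure. mRNA from reporter units quantified via RT-PCR/CE; DMSO baseline; bidirectional curve fit.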
# [18] = ATG_E_Box_CIS: Attagene CIS-FACTORIAL HepG2 Assay for human Enhancer Box (E-box) (AID 2282936); conditions: HepG2 E-box cis-reporter transcription, actives raise or lower the signal
# Procedure, shortened: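 In this cell-based setup, HepG2 cells bearing transfected promoter-driven reporter units were exposed to chemicals for 24 h; reporter transcripts were amplified, 6-FAM-labelled, cut with HpaI and sized by capillary electrophoresis.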
# Sequence of CCAAT/enhancer-binding protein beta (Homo sapiens) (P17676 whole entry, looked up): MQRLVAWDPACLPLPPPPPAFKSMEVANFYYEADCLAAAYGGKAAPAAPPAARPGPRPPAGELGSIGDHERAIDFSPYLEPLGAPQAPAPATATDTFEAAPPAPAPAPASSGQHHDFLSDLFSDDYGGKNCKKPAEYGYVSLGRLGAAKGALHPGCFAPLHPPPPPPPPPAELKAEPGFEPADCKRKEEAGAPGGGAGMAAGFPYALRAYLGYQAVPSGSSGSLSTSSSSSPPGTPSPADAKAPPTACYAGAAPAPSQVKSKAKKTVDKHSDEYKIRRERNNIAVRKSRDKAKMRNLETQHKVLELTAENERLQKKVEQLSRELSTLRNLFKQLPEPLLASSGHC
# Sequence of Hepatocyte nuclear factor 3-beta (Homo sapiens) (Q9Y261 whole entry, looked up): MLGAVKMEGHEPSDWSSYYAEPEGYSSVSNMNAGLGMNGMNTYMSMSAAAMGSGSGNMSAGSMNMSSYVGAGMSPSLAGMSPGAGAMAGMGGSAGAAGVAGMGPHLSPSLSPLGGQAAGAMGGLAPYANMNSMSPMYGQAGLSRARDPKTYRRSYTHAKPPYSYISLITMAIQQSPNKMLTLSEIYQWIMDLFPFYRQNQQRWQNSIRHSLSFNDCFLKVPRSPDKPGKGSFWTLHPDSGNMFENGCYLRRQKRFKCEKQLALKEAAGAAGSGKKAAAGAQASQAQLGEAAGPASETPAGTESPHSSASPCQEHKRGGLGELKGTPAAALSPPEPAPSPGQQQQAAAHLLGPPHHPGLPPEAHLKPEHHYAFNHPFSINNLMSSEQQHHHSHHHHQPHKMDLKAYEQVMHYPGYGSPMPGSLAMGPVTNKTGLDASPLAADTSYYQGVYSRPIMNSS
# Sequence of Transcription factor E2F1 (Homo sapiens) (Q01094 whole entry, looked up): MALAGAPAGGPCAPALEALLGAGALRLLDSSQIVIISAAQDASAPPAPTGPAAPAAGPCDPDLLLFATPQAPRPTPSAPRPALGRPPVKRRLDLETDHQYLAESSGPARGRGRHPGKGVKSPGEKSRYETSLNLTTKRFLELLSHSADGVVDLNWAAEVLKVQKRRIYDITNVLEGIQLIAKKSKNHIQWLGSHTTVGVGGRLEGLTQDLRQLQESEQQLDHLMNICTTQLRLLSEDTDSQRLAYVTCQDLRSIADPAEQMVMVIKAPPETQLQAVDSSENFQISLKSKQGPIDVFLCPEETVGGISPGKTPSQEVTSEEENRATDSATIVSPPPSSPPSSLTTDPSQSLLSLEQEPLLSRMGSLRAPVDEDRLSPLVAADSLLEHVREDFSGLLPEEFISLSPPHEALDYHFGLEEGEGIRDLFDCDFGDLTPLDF
# Sequence of Aryl hydrocarbon receptor (Homo sapiens) (P35869 whole entry, looked up): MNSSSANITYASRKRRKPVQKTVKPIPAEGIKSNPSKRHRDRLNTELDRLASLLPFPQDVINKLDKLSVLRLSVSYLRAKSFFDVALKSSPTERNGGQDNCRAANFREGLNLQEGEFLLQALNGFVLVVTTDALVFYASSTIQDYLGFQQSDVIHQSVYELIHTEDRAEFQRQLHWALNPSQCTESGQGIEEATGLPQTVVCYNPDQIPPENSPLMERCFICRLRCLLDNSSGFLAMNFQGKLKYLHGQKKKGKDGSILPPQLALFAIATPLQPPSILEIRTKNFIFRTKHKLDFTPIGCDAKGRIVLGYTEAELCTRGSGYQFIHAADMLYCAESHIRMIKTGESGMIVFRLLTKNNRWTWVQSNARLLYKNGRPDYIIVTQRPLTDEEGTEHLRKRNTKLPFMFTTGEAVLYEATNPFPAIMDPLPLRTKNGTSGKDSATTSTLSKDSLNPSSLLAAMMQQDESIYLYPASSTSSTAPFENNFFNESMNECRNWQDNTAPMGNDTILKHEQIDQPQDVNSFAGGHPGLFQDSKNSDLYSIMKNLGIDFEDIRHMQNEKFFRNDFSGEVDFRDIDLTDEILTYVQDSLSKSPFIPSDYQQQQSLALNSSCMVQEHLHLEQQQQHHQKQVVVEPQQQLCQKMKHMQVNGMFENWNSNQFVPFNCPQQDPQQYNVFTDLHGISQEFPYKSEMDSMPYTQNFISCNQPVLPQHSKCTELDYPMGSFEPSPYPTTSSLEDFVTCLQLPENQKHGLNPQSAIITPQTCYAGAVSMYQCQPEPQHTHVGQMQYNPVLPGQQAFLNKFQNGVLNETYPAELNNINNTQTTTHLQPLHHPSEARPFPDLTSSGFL
# Sequence of Retinoic acid receptor alpha (Homo sapiens) (P10276 whole entry, looked up): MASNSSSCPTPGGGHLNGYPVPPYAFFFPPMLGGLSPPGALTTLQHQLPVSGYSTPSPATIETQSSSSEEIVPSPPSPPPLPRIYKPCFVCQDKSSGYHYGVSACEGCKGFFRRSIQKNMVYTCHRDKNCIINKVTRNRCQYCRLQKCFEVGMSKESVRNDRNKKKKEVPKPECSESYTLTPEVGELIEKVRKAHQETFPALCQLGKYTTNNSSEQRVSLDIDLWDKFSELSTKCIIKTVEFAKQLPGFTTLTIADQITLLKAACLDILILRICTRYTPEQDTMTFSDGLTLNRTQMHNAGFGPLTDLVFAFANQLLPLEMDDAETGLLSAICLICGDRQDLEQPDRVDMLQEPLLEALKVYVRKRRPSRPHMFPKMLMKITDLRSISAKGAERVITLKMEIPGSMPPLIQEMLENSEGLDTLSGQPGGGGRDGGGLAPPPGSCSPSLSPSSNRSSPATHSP
compound,measurement,setting,value
OCC#CCO,outcome,[1],inactive
same,outcome,[2],inactive
same,outcome,[3],inactive
same,outcome,[4],inactive
same,outcome,[5],inactive
same,outcome,[6],inactive
same,outcome,[7],inactive
same,outcome,[8],inactive
same,outcome,[9],inactive
same,outcome,[10],inactive
same,outcome,[11],inactive
same,outcome,[12],inactive
same,outcome,[13],inactive
same,outcome,[14],inactive
same,outcome,[15],inactive
same,outcome,[16],inactive
O=C(Nc1ccc2c(c1)Cc1ccccc1-2)C(F)(F)F,outcome,[1],inactive
same,outcome,[2],inactive
same,outcome,[3],inactive
same,AC50,[4],10.2 µM (active)
same,outcome,[5],inactive
same,outcome,[6],inactive
same,outcome,[17],inactive
same,outcome,[7],inactive
same,outcome,[18],inactive
same,outcome,[10],inactive
same,outcome,[11],inactive
same,outcome,[12],inactive
same,outcome,[13],inactive
same,outcome,[14],inactive
same,outcome,[15],inactive
same,outcome,[16],inactive
COc1cc(C(C)C)ccc1C,outcome,[1],inactive
same,outcome,[2],inactive
same,outcome,[4],inactive
same,outcome,[5],inactive
same,outcome,[6],inactive
same,outcome,[17],inactive
same,outcome,[7],inactive
same,outcome,[8],inactive
same,outcome,[18],inactive
same,outcome,[9],inactive
same,outcome,[10],inactive
same,outcome,[11],inactive
same,outcome,[12],inactive
same,outcome,[13],inactive
same,outcome,[14],inactive
same,outcome,[15],inactive
same,outcome,[16],inactive
NCCNc1cccc2ccccc12,AC50,[1],170 µM (active)
same,AC50,[2],169 µM (active)
same,outcome,[3],inactive
same,AC50,[4],7.19 µM (active)
same,outcome,[5],inactive
same,AC50,[6],100 µM (active)
same,outcome,[17],inactive
same,outcome,[7],inactive
same,AC50,[18],176 µM (active)
same,outcome,[9],inactive
same,AC50,[10],141 µM (active)
same,outcome,[11],inactive
same,outcome,[12],inactive
same,outcome,[13],inactive
same,outcome,[14],inactive
same,outcome,[15],inactive
same,outcome,[16],inactive
CCOCCOCCOCC,outcome,[1],inactive
same,outcome,[2],inactive
same,outcome,[3],inactive
same,outcome,[4],inactive
same,outcome,[5],inactive
same,outcome,[6],inactive
same,outcome,[17],inactive
same,outcome,[7],inactive
same,outcome,[8],inactive
same,outcome,[18],inactive
same,outcome,[9],inactive
same,outcome,[10],inactive
same,outcome,[12],inactive
same,outcome,[13],inactive
same,outcome,[14],inactive
same,outcome,[15],inactive
same,outcome,[16],inactive
ClC(c1ccccc1)(c1ccccc1)c1ccccc1,outcome,[1],inactive
same,outcome,[2],inactive
same,AC50,[3],5.95 µM (active)
same,outcome,[4],inactive
same,outcome,[5],inactive
same,outcome,[6],inactive
same,outcome,[17],inactive
same,outcome,[7],inactive
same,outcome,[8],inactive
same,outcome,[9],inactive
same,outcome,[10],inactive
same,outcome,[11],inactive
same,outcome,[12],inactive
same,outcome,[15],inactive
same,outcome,[16],inactive

# Source: PubChem BioAssay (EPA / NIEHS)
